Reference: PubChem BioAssay (EPA / NIEHS)
Activity calls are given as the source filed them. Rule for the calls: active = hit-call score of the fitted dose curve at least 0.9, where 1 is the maximum; inactive = score below 0.9.

Assay: ATG_TCF_b_cat_CIS: Attagene CIS-FACTORIAL HepG2 Assay for human T-Cell-Factor with beta-catenin (TCF/b-cat) (AID 2282965)
Conditions: HepG2 TCF/beta-catenin cis-reporter transcription, actives raise or lower the signal
Protocol: ATG_CIS is a cell-based, multiplexed-readout assay that uses HepG2, a human liver cell line, with measurements taken at 24 hours after chemical dosing in a 24-well plate.ATG_TCF_b_cat_CIS is one of 52 assay component(s) measured or calculated from the ATG_CIS assay. It is designed to make measurements of mRNA induction, a form of inducible reporter, as detected with fluorescence intensity signals by Reverse transcription polymerase chain reaction (RT-PCR) and Capillary electrophoresis technology.Data from the assay component ATG_TCF_b_cat_CIS was analyzed into 1 assay endpoint. This assay endpoint, ATG_TCF_b_cat_CIS, was analyzed with bidirectional fitting relative to DMSO as the negative control and baseline of activity. Using a type of inducible reporter, measures of mRNA for gain or loss-of-signal activity can be used to understand the reporter gene at the transcription factor-level as they relate to the gene TCF7 and TCF7L2 and LEF1 and TCF7L1. Furthermore, this assay endpoint can be referred to as a primary readout, because this assay has produced multiple assay endpoints where this one serves a reporter gene function. To generalize the intended target to other relatable targets, this assay endpoint is annotated to the dna binding intended target family, where the subfamily is HMG box protein.
Human liver HepG2 cells are transiently transfected with multiple reporter transcription units (MRTUs) in 6-well plates using FuGene 6 reagent (Roche; 3 ml FuGene/1 mg DNA). The MRTU constructs are regulated by a cis-regulating element (promoter). […] A major difference between the CIS and TRANS system is that in CIS activities of endogenous TFs are measured, whereas the TRANS assay evaluates changes in activities of exogenous, chimeric NR-Gal4 proteins. […] At the end of 24 hour incubation, total RNA was isolated using TriZol reagent (Invitrogen). The isolated RNA is then reverse-transcribed using oligo(dT) primer and Mo-MLV reverse transcriptase (Invitrogen) with DNAse I (Ambion) treatment for 30 min. The one-tenth of the produced cDNA was amplified by PCR using Taq DNA polymerase (Invitrogen) and two reporter sequence-specific primers. The PCR products were fluorescently labeled by primer extension with 6-arboxyfluorescein (6-FAM) 5'-labeled reporter sequence-specific primer (2 min at 95 C, 20 s at 68 C and 10 min at 72 C) and these products were digested with 5U of HpaI (New England Biolabs) for 2h at 37 C. The fragments were purified using Qiaquick PCR columns (Qiagen), analyzed on an ABI 3130xL genetic analyzer (Applied Biosystems) with peak positions identified by using a set of X-rhodamine (ROX)-labeled MapMarker1000 molecular weight standards (BioVentures). The raw capillary electrophoresis data was processed using Attagraph software (Attagene).

| SMILES | outcome | AC50 |
| --- | --- | --- |
| CC1=CCC(C(C)(C)O)CC1 (stereo not given) | inactive |  |
| CCOC(=O)CC(C)C | inactive |  |
| CC(=N[Si](C)(C)C)O[Si](C)(C)C | inactive |  |
| CC(C)(O)C(=O)c1ccc(OCCO)cc1 | inactive |  |
| CCCCCCCCCCOC(=O)c1ccccc1C(=O)OCCCCCCCC | inactive |  |
| CC/C=C\CCCCO | inactive |  |
| CCc1cccc(O)c1 | inactive |  |
| CN(C)C(=O)Nc1ccccc1 | inactive |  |
| CC(O)CN (stereo not given) | inactive |  |
| O=C(O)C1=NN(c2ccc(S(=O)(=O)O)cc2)C(=O)C1 | inactive |  |
| c1ccc2scnc2c1 | inactive |  |
| C1=COCCC1 | inactive |  |
| CC(C)(C)C1CCC(O)CC1 (stereo not given) | inactive |  |
| CCCCCC1CCC(=O)O1 (stereo not given) | inactive |  |
| CC(C)C(=O)OCC=Cc1ccccc1 | inactive |  |
| O=C(O)CS | inactive |  |
| COc1ccccc1NC(=O)CC(C)=O | inactive |  |
| CC(C)(C)c1cccc(O)c1 | inactive |  |
| CCO[Si](CC)(OCC)OCC |  | 173 µM (active) |
| CC(C)CCOC(=O)CC(C)C | inactive |  |

| SMILES | outcome | AC50 |
| --- | --- | --- |
| CCCCC/C=C\C=C\C(=O)OCC | inactive |  |
| O=S(=O)(O)CCCN1CCOCC1 | inactive |  |
| O=C(O)c1ccco1 | inactive |  |
| CC1(C)CC(N)CC(C)(CN)C1 (stereo not given) | inactive |  |
| C=C(C)C(N)=O | inactive |  |
| O=C(O)c1ccccc1O | inactive |  |
| Cc1cc(O)c(C)c(C)c1O | inactive |  |
| CC(O)COCC(C)O (stereo not given) | inactive |  |
| COc1cc(OC)c2ccc(=O)oc2c1 | inactive |  |
| NC(=O)c1cnccn1 | inactive |  |
| CC=CC(=O)C1=C(C)C=CCC1(C)C | inactive |  |
| O=C(C=Cc1ccccc1)OCCCc1ccccc1 | inactive |  |
| C=CC(O)CCCCC (stereo not given) |  | 27 µM (active) |
| O=S1(=O)CC=CC1 | inactive |  |
| CC/C=C\CCOC(C)OCC (stereo not given) | inactive |  |
| CC(=O)OC(C)(C)C | inactive |  |
| CC1=CCC(C(C)C)=CC1 | inactive |  |
| CC/C=C\CCOC(=O)C(C)C | inactive |  |
| CC1=C(C=O)C(C)(C)CCC1 | inactive |  |
| S=c1[nH][nH]c(=S)s1 | inactive |  |
